Measurements: PubChem BioAssay (NCI)
Several values for one entry are separate records, joined by “and”; a condition that tells them apart may be missing. Identical values can stand only once. About 83,000 compounds went through this panel and 20% of them were active in at least one assay; those are over-represented in the sample as a whole.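 Activity criterion: percent growth below 10, measured after cells in 96-well plates were exposed to a single compound concentration for 48 hours.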 Activity calls are given as the source filed them.

Test system: HL-60(TB) leukemia
Assay: NCI-60 one-dose screen, 48 h (100 = growth as untreated, 0 = no growth, -100 = all killed)
Details: 10 µM unless noted

Compound	growth
C/C(Nc1ccc(Cl)c(Cl)c1)=C1\CCOC1=O	96.6% (inactive)
COC(=O)CC[C@@H]1O[C@@H](c2cccc(C(F)(F)F)c2)[C@@H](O)[C@H]1O	105% (inactive)
COc1ccc(-c2nc(N)ncc2Oc2ccccc2OC)c(O)c1	-21.8% (active)
COc1ccc(/C=C/c2nnc(/C=C/c3ccc(OC)c(OC)c3)o2)cc1OC	12.1% (inactive)
NC(=S)Cc1ccccc1	99.1% (inactive)
COc1cccc2cc(-c3nc(C4CCC(C(=O)O)CC4)n4ncnc(N)c34)[nH]c12 (stereo not given)	33.3% (inactive)
COc1cc(-c2nc3occn3c2-c2ccnc(NCCNS(=O)(=O)c3ccc(Cl)cc3)n2)ccc1F	100% (inactive)
Nc1c(S(=O)(=O)O)cc(Br)c2c1C(=O)c1ccccc1C2=O	103% (inactive) and 91% (inactive)
COc1ccc(-c2cn[nH]c2-c2cc(OC)c(OC)c(OC)c2)cc1N	-17.8% (active) and -10.7% (active)
CN(C)CC(=O)Nc1ccc2ncnc(Nc3ccc(Oc4cccc(C(F)(F)F)c4)c(Cl)c3)c2c1	2.72% (active)
CN1CCN(C2CCN(C(=O)Nc3cc(Oc4ccc(NC(=O)C5(C(=O)Nc6ccc(F)cc6)CC5)c(F)c4)ccn3)CC2)CC1	-44.7% (active) and 121% (inactive)
CCCCCCCCn1ccc2cc(NC(=O)Cn3cc(CN4CCCC4)nn3)ccc21	13.8% (inactive)
O=C(CCCCC1CCSS1)Nc1ncnc2n[nH]c(-c3ccc(Oc4ccccc4)cc3)c12 (stereo not given)	78.8% (inactive)
COC(=O)c1ccc(=O)c2nc3/c(=C/O)c(O)cc(=O)c3[nH]c12	0.308% (active)
Cc1ccc(-c2cn(C/C=C3\C=CN(S(=O)(=O)c4ccccc4)CC3)nn2)cc1	105% (inactive)
O=C1C(Cl)=C(Nc2ccc3cn[nH]c3c2)C(=O)c2ccccc21	-69.2% (active)
Cn1c2c(c3ccc(Cl)cc31)-n1cccc1C2=O	64.9% (inactive)
Oc1ccc(/C=N/Nc2nnc(N/N=C/c3ccc(O)cc3O)c3ccccc23)c(O)c1	-62.2% (active)
O=C1Cc2ccccc2C(=O)N1	67.6% (inactive)
CCn1c2ccccc2c2cc(NC(=O)Nc3ccc([N+](=O)[O-])cc3C)ccc21	18.7% (inactive)

Compound	growth
COc1ccccc1Nc1nc2c(s1)C1=CC[C@H]3[C@@H]4CC[C@H]([C@H](C)CCCC(C)C)[C@@]4(C)CC[C@@H]3[C@@]1(C)CC2	102% (inactive)
OB1OCc2cc(/C=C/c3cccc(C(F)(F)F)c3)ccc21	-6.49% (active)
Nc1ccccc1NC(=O)c1ccc(CCCC(=O)Nc2ccc(C3CC3N)cc2)cc1 (stereo not given)	24.6% (inactive)
COC(=O)[C@]12CC[C@@H](C)[C@H](C)[C@@H]1C1=CC[C@@H]3[C@@]4(C)CC(=O)[C@H](O)[C@@](C)(CO)[C@@H]4C(=O)C[C@@]3(C)[C@]1(C)CC2	-33.3% (active)
O=C1OC(C(O)C(O)CO)C(O)=C1O (stereo not given)	114% (inactive) and 104% (inactive)
ClC(Cl)c1nc(-c2cccnc2)n2nc(-c3ccccc3)cc2n1	14.2% (inactive)
CC(C)C[C@H](NC(=O)[C@@H](Cc1ccccc1)n1ccc(Nc2ccccc2)cc1=O)B(O)O	-7.72% (active)
O=C1CC2(O)CSc3nc(=O)cc(n32)N1 (stereo not given)	100% (inactive)
COc1ccc(/C=C2\N=C3SC=C(N)N3C2=O)cc1	-40% (active)
Nc1nc(N)nc(NCc2ccccc2)n1	98.6% (inactive)
O=C(/C=C/C=C/c1ccc2c(c1)OCO2)N/N=C\c1ccc(O)cc1O	-0.489% (active)
COc1cc(C2=NN(C=O)C(c3cccc(Nc4ccnc5cc(C(F)(F)F)ccc45)c3)C2)cc(OC)c1OC (stereo not given)	8.02% (active)
CCN(CC)C(=O)O/N=C(/C)c1ccccc1	95.5% (inactive)
Clc1ccc(Nc2nnc(COc3ccccc3)c3ccccc23)cc1	-15.7% (active)
COc1c(B(O)O)cccc1-c1nc2ccc3n[nH]c(F)c3c2c2c1CCCC2	20% (inactive)
C[C@@H](C(=O)NCCCC#Cc1cnc(Nc2ccc(C#N)cc2)nc1NC1CC1)N(C)C(=O)/C=C/CN(C)C	42.6% (inactive)
O=C(O)C1CCN(S(=O)(=O)c2ccc(-c3ccccc3)cc2)CC1	45.6% (inactive)
COc1ccc(Cl)c([N+](=O)[O-])c1	98.6% (inactive)
CN(C)CCNc1cc(-c2ccccc2)nc2ccccc12	-17.7% (active)
CC(C)Oc1ccc2cc(-c3nn(CC4CCNCC4)c4ncnc(N)c34)ccc2c1	63.8% (inactive) and -56.6% (active)
